# According to the supplement of paper PMC10037445:
# In all, about 2,900 compounds were measured (“NF-kB SEAP reporter activity, fold change vs agonist alone”: median about 0.99, highest 2% from about 2.6 on). The sample holds the highest values, similar compounds and a random draw of the others, so the mix is not that of the screen.
# Assays:
# [1] = system: RAW-Dual; assay: NF-kB SEAP reporter activity, fold change vs agonist alone; cytotoxicity flag (confluency mask): not cytotoxic; higher = enhanced NF-kB activity
# Procedure, shortened: (§1)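 Reporter activity is given as fold change relative to agonist-alone wells. To measure it, 50 nL of library stock was pin-tooled onto RAW-Dual macrophages (50,000 cells/well, DMEM, 384-well plates), a PRR agonist followed 1 h later, and cells stayed at 37 °C, 5% CO2. Twenty hours on, supernatant was assayed for IRF (QuantiLuc luminescence) and NF-κB (QuantiBlue, 620 nm absorbance), and wells under 70% of agonist-control IncuCyte confluency in both mask sets were marked cytotoxic.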
# [2] = system: RAW-Dual; assay: NF-kB SEAP reporter activity, fold change vs agonist alone; higher = enhanced NF-kB activity
# Procedure, shortened: as §1
# [3] = system: RAW-Dual; assay: NF-kB SEAP reporter activity, fold change vs agonist alone; cytotoxicity flag (confluency mask): cytotoxic (confluency <70% of control); higher = enhanced NF-kB activity
# Procedure, shortened: as §1
# [4] = agonist: ODN 1826 (TLR9) 0.5 ug/mL
# [5] = agonist: Pam2CSK4 (TLR2/6) 0.1 ug/mL
# [6] = agonist: Pam3CSK4 (TLR2/1) 0.1 ug/mL
# [7] = library stock concentration (final ~1000-fold dilution): 10 mM, cytotoxicity flag (confluency mask): not cytotoxic, agonist: Imiquimod (TLR7) […]
# [8] = library stock concentration (final ~1000-fold dilution): 10 mM, cytotoxicity flag (confluency mask): not cytotoxic, agonist: MPLA (TLR4) […]
# [9] = library stock concentration (final ~1000-fold dilution): 2 mM, cytotoxicity flag (confluency mask): not cytotoxic, agonist: Imiquimod (TLR7) […]
# [10] = library stock concentration (final ~1000-fold dilution): 2 mM, cytotoxicity flag (confluency mask): not cytotoxic, agonist: MPLA (TLR4) […]
compound,measurement,setting,value
Cc1cc2ncc(C(=O)NCC(C)(C)NCC(=O)N3CCCC3C#N)cn2n1 (centres undefined) (library stock concentration (final ~1000-fold dilution): 10 mM),NF-kB SEAP reporter activity,[1]; agonist: LPS (TLR4) 0.1 ug/mL,1.57
same,NF-kB SEAP reporter activity,[1]; [4],0.997
same,NF-kB SEAP reporter activity,[1]; [5],0.911
same,NF-kB SEAP reporter activity,[1]; [6],0.96
Cc1cc2ncc(C(=O)NCC(C)(C)NCC(=O)N3CCCC3C#N)cn2n1 (centres undefined),NF-kB SEAP reporter activity,[2]; [7],0.977
same,NF-kB SEAP reporter activity,[2]; [8],1.04
COc1ccccc1Nc1nc(-c2sc(NC(C)=O)nc2C)cs1 (library stock concentration (final ~1000-fold dilution): 10 mM),NF-kB SEAP reporter activity,[1]; agonist: LPS (TLR4) 0.1 ug/mL,0.496
same,NF-kB SEAP reporter activity,[1]; [4],0.464
same,NF-kB SEAP reporter activity,[1]; [5],0.318
same,NF-kB SEAP reporter activity,[1]; [6],0.245
COc1ccccc1Nc1nc(-c2sc(NC(C)=O)nc2C)cs1,NF-kB SEAP reporter activity,[2]; [7],0.623
same,NF-kB SEAP reporter activity,[2]; [8],0.687
CC(C)(OC1OC(CO)C(O)C(O)C1O)C1Cc2cc3ccc(=O)oc3cc2O1 (centres undefined),NF-kB SEAP reporter activity,[2]; [7],1.21
same,NF-kB SEAP reporter activity,[2]; [8],1.19
CC(C)(OC1OC(CO)C(O)C(O)C1O)C1Cc2cc3ccc(=O)oc3cc2O1 (centres undefined) (library stock concentration (final ~1000-fold dilution): 10 mM),NF-kB SEAP reporter activity,[1]; agonist: LPS (TLR4) 0.1 ug/mL,1.14
same,NF-kB SEAP reporter activity,[1]; [4],1.31
same,NF-kB SEAP reporter activity,[1]; [5],1.27
same,NF-kB SEAP reporter activity,[1]; [6],1.48
Cl.O=C1C2CCCCC2C(=O)N1CCCCN1CCN(c2nsc3ccccc23)CC1 (centres undefined) (library stock concentration (final ~1000-fold dilution): 10 mM),NF-kB SEAP reporter activity,[1]; agonist: LPS (TLR4) 0.1 ug/mL,0.671
same,NF-kB SEAP reporter activity,[1]; [4],0.536
same,NF-kB SEAP reporter activity,[1]; [5],0.848
same,NF-kB SEAP reporter activity,[1]; [6],0.888
Cl.O=C1C2CCCCC2C(=O)N1CCCCN1CCN(c2nsc3ccccc23)CC1 (centres undefined),NF-kB SEAP reporter activity,[2]; [8],0.868
Cc1n[nH]c2ccc(-c3cncc(OCC(N)Cc4ccccc4)c3)cc12 (centres undefined),NF-kB SEAP reporter activity,[2]; [7],0.904
same,NF-kB SEAP reporter activity,[2]; [8],0.967
Cc1n[nH]c2ccc(-c3cncc(OCC(N)Cc4ccccc4)c3)cc12 (centres undefined) (library stock concentration (final ~1000-fold dilution): 10 mM),NF-kB SEAP reporter activity,[1]; agonist: LPS (TLR4) 0.1 ug/mL,0.198
same,NF-kB SEAP reporter activity,[1]; [4],0.962
same,NF-kB SEAP reporter activity,[1]; [5],0.447
same,NF-kB SEAP reporter activity,[1]; [6],1.01
C=CC1(C)CC(OC(=O)CSCCN(CC)CC)C2(C)C(C)CCC3(CCC(=O)C32)C(C)C1O.O=C(O)/C=C/C(=O)O (centres undefined),NF-kB SEAP reporter activity,[2]; [8],1.13
C=CC1(C)CC(OC(=O)CSCCN(CC)CC)C2(C)C(C)CCC3(CCC(=O)C32)C(C)C1O.O=C(O)/C=C/C(=O)O (centres undefined) (library stock concentration (final ~1000-fold dilution): 10 mM),NF-kB SEAP reporter activity,[1]; agonist: LPS (TLR4) 0.1 ug/mL,1.37
same,NF-kB SEAP reporter activity,[1]; [4],0.712
same,NF-kB SEAP reporter activity,[1]; [5],0.821
same,NF-kB SEAP reporter activity,[1]; [6],0.841
O=C(/C=C/N1CC2CC1CN2c1ccccn1)c1ccccc1O (centres undefined),NF-kB SEAP reporter activity,[2]; [7],0.829
same,NF-kB SEAP reporter activity,[2]; [8],1.03
O=C(/C=C/N1CC2CC1CN2c1ccccn1)c1ccccc1O (centres undefined) (library stock concentration (final ~1000-fold dilution): 10 mM),NF-kB SEAP reporter activity,[1]; agonist: LPS (TLR4) 0.1 ug/mL,1.01
same,NF-kB SEAP reporter activity,[1]; [4],0.735
same,NF-kB SEAP reporter activity,[1]; [5],1.02
same,NF-kB SEAP reporter activity,[1]; [6],1.39
CCN(CC)CCCCC(NC(=O)C(CC(C)C)NC(=O)C(C)NC(=O)C(Cc1ccccc1)NC(=O)c1ccc(C(C)(C)C)cc1)C(=O)NC(CO)C(=O)OC (centres undefined) (library stock concentration (final ~1000-fold dilution): 10 mM),NF-kB SEAP reporter activity,[1]; agonist: LPS (TLR4) 0.1 ug/mL,0.99
same,NF-kB SEAP reporter activity,[1]; [4],0.888
same,NF-kB SEAP reporter activity,[1]; [5],0.898
same,NF-kB SEAP reporter activity,[1]; [6],1.1
COC(=O)C(CCSC)NC(=O)c1ccc(NCC(N)CS)cc1-c1ccccc1.Cl (centres undefined),NF-kB SEAP reporter activity,[2]; [7],1.13
same,NF-kB SEAP reporter activity,[2]; [8],1.22
COC(=O)C(CC(C)C)NC(=O)c1ccc(NCC(N)CS)cc1-c1cccc2ccccc12.O=C(O)C(F)(F)F (centres undefined),NF-kB SEAP reporter activity,[2]; [7],1.25
same,NF-kB SEAP reporter activity,[2]; [8],2.31
COC(=O)C(CC(C)C)NC(=O)c1ccc(NCC(N)CS)cc1-c1cccc2ccccc12.O=C(O)C(F)(F)F (centres undefined) (library stock concentration (final ~1000-fold dilution): 10 mM),NF-kB SEAP reporter activity,[1]; agonist: LPS (TLR4) 0.1 ug/mL,3.82
same,NF-kB SEAP reporter activity,[1]; [4],2.38
same,NF-kB SEAP reporter activity,[1]; [5],1.5
same,NF-kB SEAP reporter activity,[1]; [6],2.19
COC(=O)C(CCSC)NC(=O)c1ccc(NCC(N)CS)cc1-c1ccccc1.Cl (centres undefined) (library stock concentration (final ~1000-fold dilution): 10 mM),NF-kB SEAP reporter activity,[1]; agonist: LPS (TLR4) 0.1 ug/mL,1.38
same,NF-kB SEAP reporter activity,[1]; [4],1.56
same,NF-kB SEAP reporter activity,[1]; [5],1.16
same,NF-kB SEAP reporter activity,[1]; [6],0.929
CCN(CC)CCCCC(NC(=O)C(CC(C)C)NC(=O)C(C)NC(=O)C(Cc1ccccc1)NC(=O)c1ccc(C(C)(C)C)cc1)C(=O)NC(CO)C(=O)OC (centres undefined),NF-kB SEAP reporter activity,[2]; [7],1.08
same,NF-kB SEAP reporter activity,[2]; [8],0.945
C=C(C)C1CCC2(C(=O)OC3OC(COC4OC(CO)C(OC5OC(C)C(O)C(O)C5O)C(O)C4O)C(O)C(O)C3O)CCC3(C)C(CCC4C5(C)CCC(OC6OCC(O)C(O)C6OC6OC(C)C(O)C(O)C6O)C(C)(CO)C5CCC43C)C12 (centres undefined),NF-kB SEAP reporter activity,[2]; [9],0.946
same,NF-kB SEAP reporter activity,[2]; [10],1.07
C=C(C)C1CCC2(C(=O)OC3OC(COC4OC(CO)C(OC5OC(C)C(O)C(O)C5O)C(O)C4O)C(O)C(O)C3O)CCC3(C)C(CCC4C5(C)CCC(OC6OCC(O)C(O)C6OC6OC(C)C(O)C(O)C6O)C(C)(CO)C5CCC43C)C12 (centres undefined) (library stock concentration (final ~1000-fold dilution): 2 mM),NF-kB SEAP reporter activity,[1]; agonist: LPS (TLR4) 0.1 ug/mL,1
same,NF-kB SEAP reporter activity,[1]; [4],1.09
same,NF-kB SEAP reporter activity,[1]; [5],1.17
same,NF-kB SEAP reporter activity,[1]; [6],1.16
Cn1cc(-c2cnn3c(N)c(Br)c(C4CCCNC4)nc23)cn1 (centres undefined),NF-kB SEAP reporter activity,[2]; [9],1.09
same,NF-kB SEAP reporter activity,[2]; [10],1.35
Cn1cc(-c2cnn3c(N)c(Br)c(C4CCCNC4)nc23)cn1 (centres undefined) (library stock concentration (final ~1000-fold dilution): 2 mM),NF-kB SEAP reporter activity,[1]; agonist: LPS (TLR4) 0.1 ug/mL,1.31
same,NF-kB SEAP reporter activity,[1]; [4],1.04
same,NF-kB SEAP reporter activity,[1]; [5],1.04
same,NF-kB SEAP reporter activity,[1]; [6],1.19
Nc1ccn(C2CCC(CO)O2)c(=O)n1 (centres undefined),NF-kB SEAP reporter activity,[2]; [7],0.994
same,NF-kB SEAP reporter activity,[2]; [8],0.981
Nc1ccn(C2CCC(CO)O2)c(=O)n1 (centres undefined) (library stock concentration (final ~1000-fold dilution): 10 mM),NF-kB SEAP reporter activity,[1]; agonist: LPS (TLR4) 0.1 ug/mL,0.913
same,NF-kB SEAP reporter activity,[1]; [4],1
same,NF-kB SEAP reporter activity,[1]; [5],0.95
same,NF-kB SEAP reporter activity,[1]; [6],1.15
Cn1cc(-c2ccc(S(=O)(=O)n3ccc(/C=C/C(=O)Nc4ccccc4N)c3)cc2)cn1,NF-kB SEAP reporter activity,"[2]; library stock concentration (final ~1000-fold dilution): 10 mM, cytotoxicity flag (confluency mask): cytotoxic (confluency <70% of control), agonist: Imiquimod (TLR7) […]",1.68
same,NF-kB SEAP reporter activity,"[2]; library stock concentration (final ~1000-fold dilution): 10 mM, cytotoxicity flag (confluency mask): cytotoxic (confluency <70% of control), agonist: MPLA (TLR4) […]",2.37
Nc1cc(F)ccc1NC(=O)/C=C/c1cnn(C/C=C/c2ccccc2)c1 (library stock concentration (final ~1000-fold dilution): 10 mM),NF-kB SEAP reporter activity,[1]; agonist: LPS (TLR4) 0.1 ug/mL,0.995
same,NF-kB SEAP reporter activity,[1]; [4],1.12
same,NF-kB SEAP reporter activity,[1]; [5],0.405
same,NF-kB SEAP reporter activity,[1]; [6],0.419
Nc1cc(F)ccc1NC(=O)/C=C/c1cnn(C/C=C/c2ccccc2)c1,NF-kB SEAP reporter activity,[2]; [7],1.14
same,NF-kB SEAP reporter activity,[2]; [8],1.2
Cn1cc(-c2ccc(S(=O)(=O)n3ccc(/C=C/C(=O)Nc4ccccc4N)c3)cc2)cn1 (library stock concentration (final ~1000-fold dilution): 10 mM),NF-kB SEAP reporter activity,[3]; agonist: LPS (TLR4) 0.1 ug/mL,4.11
same,NF-kB SEAP reporter activity,[3]; [4],3.13
same,NF-kB SEAP reporter activity,[3]; [5],1.14
same,NF-kB SEAP reporter activity,[3]; [6],2.27
COc1cc(C(=O)O)ccc1O (library stock concentration (final ~1000-fold dilution): 10 mM),NF-kB SEAP reporter activity,[1]; agonist: LPS (TLR4) 0.1 ug/mL,1.06
same,NF-kB SEAP reporter activity,[1]; [4],1.12
same,NF-kB SEAP reporter activity,[1]; [5],1.14
same,NF-kB SEAP reporter activity,[1]; [6],1.16
COc1cc(C(=O)O)ccc1O,NF-kB SEAP reporter activity,[2]; [7],0.937
same,NF-kB SEAP reporter activity,[2]; [8],1.02
